# The full list was thinned out, with hits kept by preference.
# KDM5B inhibitor: blocks human KDM5B histone demethylase activity; Q9UGL1; KDM5B demethylase, FDH-coupled NADH fluorescence (FDH is formaldehyde dehydrogenase); Potency, µM (top dose mostly 57.7 µM), most hits filed as inhibitors; 220,000 tested, 2.6% active; AID 1347165; active means well fitted inhibition curve with a large enough effect; further: 0% is about no effect; nearly all actives have a fitted effect of over 70% in size
#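 Coupled FDH/NAD⁺ fluorescence readout. KDM5BΔAP 200 nM final; compound titration, 10 min RT preincubation; substrate mix 12.5 µM H3K4me3, 25 µM 2-OG, 50 µM Fe(II), 100 µM ascorbate, 0.25 mM NAD⁺, 0.25 U/mL FDH; ΔRFU over 30 min.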
# The depositor's hits bear a star; i = inactive. Potency means the concentration at half of the fitted maximal effect.
SMILES,KDM5B inhibitor
CO[C@H]1[C@H](NC(=O)c2c(F)cccc2Cl)c2ccccc2C12CCNCC2,i
Cn1cnc([N+](=O)[O-])c1NCc1ccccc1,i
CN(C)C(=O)c1nc(-c2ccc(Cl)cc2Cl)c2ccccn12,89µM*
CC(Oc1cccc(Oc2ccccc2)c1)C(=O)c1ccc(F)c(F)c1 (stereo not given),i
CC1=C[C@@H](CNC(=O)c2ccccn2)[C@H](C(C)C)C[C@H]1CC(=O)N1CCN(C)CC1,i
O=C(NCc1cccs1)c1cc(C2CC2)nc2onc(C3CCCNC3)c12 (stereo not given),i
CN(CCC(O)c1ccccc1)c1nccc(-c2cccnc2)n1 (stereo not given),28µM*
NC(=O)CN1C(=O)CO[C@H]2CN(Cc3ccccc3F)C[C@H]21,i
C=CCOC(=O)C1=C(C)N=C2SC=C(CC(=O)N3CCCC3)N2C1c1ccccc1Cl (stereo not given),28µM*
CC(C)CC(NC(=O)Cn1c(=O)c2c(ncn2C)n(C)c1=O)c1ccccc1 (stereo not given),i
C1CCC(c2nc(CCOCC3CCOCC3)no2)NC1 (stereo not given),32µM*
O=C(O)c1ccc2c(c1)n(Cc1ccccc1)c(=O)c1ccnn12,28µM*
C#CCNC(=O)c1onc(-c2ccc(Cl)cc2)c1[C@H](C)O,i
Cc1nnc(NC(=O)C2c3ccccc3C(=O)N(Cc3ccccc3)C23CCCC3)s1 (stereo not given),i
Cn1cnc2cc(Nc3ccc(Cl)cc3F)cc(C(=O)NCc3cccnc3)c21,35µM*
CCOc1ccccc1NC(=O)c1ncoc1-c1ccc(OC)c(OC)c1,i
COc1cc(C)c2c(c1C)C[C@H]([C@H](C)C(=O)O)CC2,i
CNC(=O)c1cccc(-c2cnc3[nH]cc(CC(=O)NCc4cccs4)c3c2)c1,i
O=C(O)CSCC(=O)N[C@H]1C[C@H]2C(=O)Nc3ccc(-c4cccs4)cc3C(=O)N2C1,28µM*
COc1ccccc1-c1[nH]nc2ncc(-c3ccccc3F)nc12,35µM*
CCSc1nc2c(c(=O)n(C)c(=O)n2C)n1CCc1ccc(OC)cc1,i
CCN(CC)C(=S)SCC(=O)NC(=O)c1ccc[nH]1,i
Cn1ncc(C(=O)NCc2ccccc2)c1-n1cccc1,i
COc1ccc(Nc2ccc3nnc(-c4ccccn4)n3n2)cc1,i
O=C(Cc1ccc(F)cc1)NCCc1csc2nc(-c3ccc(Cl)cc3)nn12,i
SMILES,KDM5B inhibitor
Cc1ccc(-c2cc(C)c(C)cc2C)nc1,i
CCC(C)NC(=O)COC(=O)c1nn(-c2ccccc2)c(=O)c2ccccc12 (stereo not given),i
Clc1ccc2nc(-c3ccc(Br)cc3)cn2c1,i
Cc1ccc2c(Cn3cc(S(=O)(=O)N4CCCC4)ccc3=O)cc(=O)oc2c1,i
CCC1(O)CCC12CCN(C(=O)CCc1nc3ccccc3s1)CC2 (stereo not given),i
COc1cccc(-c2ccc3c(n2)CN(Cc2ccc(F)cc2)C(=O)CO3)c1,i
Cc1noc(C)c1-c1cc(-c2ccccc2O)cn2cncc12,i
Cc1cc(C)c(CNC(=O)c2nc(-c3ccc(CO)cc3)cc3c2ccn3C(C)C)c(=O)[nH]1,i
CCCC(C)(C)NC(=O)CCc1ccc(OC)c(OC)c1OC,i
CCn1c(CO)nnc1C1CC(NC(=O)c2scc3c2CCCC3)C1 (stereo not given),i
COC(=O)CNC(=O)c1cc(-c2ccccc2OC)c2cccn2n1,i
COC1CCN(CC2CCCCCN2C(=O)NC2CCCC2)CC1 (stereo not given),i
Cn1c(SCc2csc(-c3ccsc3)n2)nnc1C1CC1,i
Cc1c(C(=O)Nc2ccccc2C(N)=O)sc2nc(-c3ccc(F)cc3)cn12,i
Cc1ccc(C(=O)NCC2CCOCC2)cn1,i
COc1ccccc1-c1cc(C(=O)N2CCN(c3ncccn3)CC2)nc2c1cnn2C,i
O=C(O)CCC(=O)Nc1ccc(S(=O)(=O)NCC(=O)c2ccccc2)cc1,i
C[S+](=O)([O-])N1CCn2ncc(C(=O)NCc3ccc(Cl)nc3)c2C1,i
COc1ccc(-c2ncc(CCNC(=O)c3cccc(F)c3)[nH]2)cc1,i
O=C(CSc1nc(=O)n(Cc2cccnc2)c2c1CCC2)N1CCCCCC1,i
O=C(/C=C/c1ccccc1Cl)Nc1ccccc1C(F)(F)F,i
CN(C)CC(=O)N1C[C@@H]2C[C@H](C1)c1ccc(-c3ccccc3CN3CCOCC3)c(=O)n1C2,18µM*
CCc1ccc(C(=O)C2CC(=O)Nc3c2c(C)nn3-c2ccc(C)c(Cl)c2)s1 (stereo not given),i
CCOC(=O)N1CCN(c2ccc(NS(=O)(=O)c3cc(F)ccc3F)cc2C(=O)O)CC1,i
CSC1=N/C(=C\c2ccccc2Br)C(=O)S1,i
SMILES,KDM5B inhibitor
Cc1ccc(CN2CCN(C(=O)c3ccn(COc4cccc(Cl)c4)n3)CC2)cc1,i
CCc1ccc(C(CN)c2c[nH]c3ccccc23)cc1 (stereo not given),i
Cn1ccc2c(C(=O)NCc3cccnc3)nc(-c3ccc([S+](C)(=O)[O-])cc3)cc21,i
COc1ccc(OCCN2CCN(C(=O)c3ccc(OC)c(OC)c3)CC2)cc1,i
Cc1nn(-c2ccc(F)cc2)c(Oc2cccc(F)c2)c1CCC(=O)N1CCSCC1,i
CCOc1ccccc1CN1C[C@@H](CO)[C@H](NC(=O)C2CC2)C1,i
CC(C)NC(=O)C1CCc2nnc(-c3ccc(Cl)nc3)n21 (stereo not given),i
Oc1ccccc1-c1cnc2n[nH]c(-c3ccc4c(c3)OCO4)c2n1,i
COc1cccc(C2/C(=C(\O)c3ccc4c(c3)OCCO4)C(=O)C(=O)N2CCc2ccccc2)c1 (stereo not given),i
O=C(Nc1ccc(-c2nnc3n2CCCC3)cc1)c1ccc(F)cc1,i
COc1ccc(CN2CCNc3cnc(Nc4ccccc4)cc3C2)cc1,35µM*
COCCNC(=O)c1ccc2c(c1)N(C)C(CC(=O)N1CCNC(=O)C1)CO2 (stereo not given),28µM*
CC(C)(CNC(=O)CCc1ncc(-c2ccccc2F)o1)N1CCOCC1,i
CCCn1cc(-c2ccnc(NC3CCN(Cc4ccccn4)CC3)n2)c(C)n1,28µM*
Cc1cccc(OCCc2noc(C3CCCCN3)n2)c1 (stereo not given),i
O=C(NCCC(c1ccccc1)c1ccccc1)c1cncc(Br)c1,i
COc1cc(CNC(=O)c2ccc3c(c2)CCC(=O)N3)ccn1,i
Cc1ccc(COc2ccc3ccccc3c2C=O)cc1,i
Cc1cccc([C@H]2C[C@@H](O)[C@@H](O)[C@@H]2NS(=O)(=O)c2ccccc2)c1,i
COc1ccccc1C1C=C(C(=O)O)Nc2c(C(=O)Nc3ccc(C)cc3)cnn21 (stereo not given),i
Cc1ccc(CC(=O)NCc2nnc3cc(-c4nc(C5CC5)no4)ccn23)cc1,28µM*
O=C(CCC(F)(F)F)NC1CC(=O)N(CCCc2ccccc2)C1 (stereo not given),i
